Rows were chosen to be rich in hits. Some 1.1% of all compounds tested hit in one or more screens of this group.
cytoskel mod: cytoskeleton assembly modification. inhibition, % at 2 µM. HUVEC TNFa F-actin phalloidin imaging, high content. AID 836. hit rate 0.18% among 91,000;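 active = inhibition above the batch mean plus 3 SD and confirmed as a hit by visual image inspection, cut at about 30% in these data, passing the limit was not always enough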
VCAM1 TNFa inh: reduces TNF alpha induced VCAM1 expression in HUVEC; HUVEC TNFa-induced VCAM-1 immunofluorescence, high-content imaging; inhibition, % at 2 µM; hit rate 0.48% among 95,000; AID 802;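 active = inhibition above the batch mean plus 3 SD, with images confirmed as a hit by eye, cut at about 37% in these data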
E-sel TNF inh: TNF alpha driven E-selectin expression inhibition; HUVEC TNFa-induced E-selectin immunofluorescence, high content; inhibition, % at 2 µM; hit rate 0.71% among 120,000; AID 1246;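 active = inhibition above the batch mean plus 3 SD, and confirmed as a hit on visual image review, cut at about 43% in these data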
TNFa cytotox: HUVEC cytotoxicity counter-screen, TNF alpha stimulated | HUVEC TNFalpha-stimulated, Hoechst cell count, imaging | cell count reduction, % at 2 µM | hit rate 0.17% among 93,000;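 active = cell count reduction exceeding the screen mean by over 5 SD, scaled to untreated wells per plate, cut at about 78% in these data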;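 also: cells counted after 24 h of TNF alpha exposure following the 1 h pretreatment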
Large screens that a line does not name were inactive.

CC(=O)c1cc(OC(=O)N2CCOCC2)ccc1OC(=O)N1CCOCC1	none (no result: cytoskel mod)
Cc1ccc(NC(=O)Nc2ccc3c(c2)N(C)C(=O)CS3)nc1	E-sel TNF inh 94.1
O=C(C1CC1)N1CCc2cc(Br)cc(S(=O)(=O)NCCCN3CCCC3)c21	E-sel TNF inh 66.2 (no result: cytoskel mod, VCAM1 TNFa inh, TNFa cytotox)
CCOC(=O)CS(=O)(=O)c1nc(-c2ccc(F)cc2)cc(C(F)(F)F)n1	E-sel TNF inh 57.7 (no result: cytoskel mod, VCAM1 TNFa inh, TNFa cytotox)
O=S(=O)(Cc1ccccc1Cl)N1CCN(Cc2ccc3c(c2)OCO3)CC1	cytoskel mod 47.3
O=C1CN(c2nc3ccccc3n3cnnc23)CC(=O)N1CCc1ccccc1	none (no result: E-sel TNF inh)
COc1ccc(-n2c(-c3ccc(F)cc3)cnc2SCC(=O)NCc2ccco2)cc1	none
CCOC(=O)CS(=O)(=O)c1nc(-c2ccccc2)cc(C(F)(F)F)n1	E-sel TNF inh 67.1
COc1ccc(C(=O)CN2C(=O)NC3(CCCc4ccccc43)C2=O)cc1OC (stereo unspecified)	E-sel TNF inh 99.9
N#CCC(=O)Nc1ccc(C(=O)OCC(=O)N(Cc2ccccc2)C2CCS(=O)(=O)C2)cc1 (stereo unspecified)	none (no result: cytoskel mod, VCAM1 TNFa inh, TNFa cytotox)
CCCCCOC(=O)Cn1c(=O)oc2ccccc21	none (no result: cytoskel mod, VCAM1 TNFa inh, TNFa cytotox)
COc1ccc(-c2csc(N(CCc3ccc(OC)c(OC)c3)C(=O)COc3ccccc3)n2)cc1	none
OCCCCCNc1ncnc2ccccc12	none
Cc1ccc(NS(=O)(=O)c2cc(C(=O)NCCSC3CCCCC3)ccc2C)cc1	cytoskel mod 47.9
O=C(N/N=C/c1ccccc1O)C(=O)Nc1ccccn1	none (no result: cytoskel mod, VCAM1 TNFa inh, TNFa cytotox)
OCCNCC(O)Cn1ccc2ccccc21 (stereo unspecified)	VCAM1 TNFa inh 100.0 (no result: cytoskel mod, TNFa cytotox)
CC(=O)N1CCc2cc(Br)cc(S(=O)(=O)NCCCN3CCC(C)CC3)c21	none
CCOc1ccc(C2C(C#N)=C(C)NC3=C2C(=O)c2ccccc23)cc1 (stereo unspecified)	none
N#CC1=C2SCC(O)(c3ccccc3)N2C(=O)CC1c1cccs1 (stereo unspecified)	cytoskel mod 35.0 (no result: E-sel TNF inh)
COC(=O)CSc1nc2nc(C)c(Br)cc2[nH]1	cytoskel mod inconclusive, VCAM1 TNFa inh inconclusive, TNFa cytotox 100.0
CCOc1ccc(C2/C(=C(\O)c3c(C)[nH]c(C(=O)OC)c3C)C(=O)C(=O)N2CCN(C)C)cc1 (stereo unspecified)	VCAM1 TNFa inh 92.2 (no result: E-sel TNF inh)
CS(=O)(=O)c1ccc(S(=O)CC(=O)OCc2ccccc2)c([N+](=O)[O-])c1 (stereo unspecified)	E-sel TNF inh 100.0 (no result: cytoskel mod, VCAM1 TNFa inh, TNFa cytotox)
O=C(CNc1ccc(C(F)(F)F)cc1[N+](=O)[O-])OCC(=O)c1ccccc1	none
CC(C)NC1CS(=O)(=O)CC1O (stereo unspecified)	cytoskel mod inconclusive, VCAM1 TNFa inh inconclusive, TNFa cytotox 100.0
